Most compounds without a hit are left out; they make up all but 2.8% or so of the library.
PTHR1 ag: qHTS for PTHR1 Agonists: Primary Screen | Parathyroid hormone/parathyroid hormone-related peptide receptor (Homo sapiens), Q03431 | HEK293 GP2 PTHR1 cells, GloSensor cAMP luminescence, 1 h | Potency, µM (titrated, usually from 115 µM), for inactives: at the highest dose activation, actives largely listed as activators | 410,000 tested, 0.075% active; note: potency is the fitted concentration of half-maximal effect; nearly all actives have a fitted effect of over 55% in size
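HEK-293-derived GP2 cells expressing PTHR1 and a GloSensor cAMP reporter, 3,000/well, plated overnight, given luciferin plus IBMX (each 0.5 mM as added) for 1 h at 37 °C, then compound for 1 h at 37 °C. Luminescence was read after 15 min at room temperature.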
D3 antag: qHTS of D3 Dopamine Receptor Antagonist: qHTS; D(3) dopamine receptor (Homo sapiens), P35462; D3R cells, DiscoveRx beta-arrestin luminescence, antagonist mode; active compounds read low; max response, negative = inhibition, %; 360,000 tested, 2.5% active; in the data active = max response below about -50%; inconclusive = no clear call, values can overlap the other calls; note: % is set by controls: 0 for no effect and ±100 for the full control effect
Target sequence (P35462 whole entry, looked up): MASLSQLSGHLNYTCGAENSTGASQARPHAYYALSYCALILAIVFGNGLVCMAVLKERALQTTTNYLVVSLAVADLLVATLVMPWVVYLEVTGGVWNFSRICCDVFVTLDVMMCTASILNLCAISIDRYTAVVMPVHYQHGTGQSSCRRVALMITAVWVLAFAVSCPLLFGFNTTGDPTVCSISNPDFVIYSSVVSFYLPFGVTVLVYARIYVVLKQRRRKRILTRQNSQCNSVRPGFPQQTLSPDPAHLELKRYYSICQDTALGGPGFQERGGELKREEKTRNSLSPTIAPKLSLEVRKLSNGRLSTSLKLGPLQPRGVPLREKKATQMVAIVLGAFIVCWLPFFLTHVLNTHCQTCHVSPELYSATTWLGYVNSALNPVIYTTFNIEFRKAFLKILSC
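Cells expressing the human receptor were seeded at 1500 cells/well, incubated overnight at 37 degrees C in 5% CO2, then exposed to library compounds with dopamine controls for 90 minutes at 37 degrees C before luminescent detection.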
a7 integrin act: qHTS for Activators of Integrin-Mediated Alleviation for Muscular Dystrophy. 350,000 tested, 0.064% active. AID 624291, 2012. Potency, µM (titrated, usually from 38.3 µM), without a hit: at the highest dose activation, actives largely listed as activators. alpha7betagal myoblasts, beta-gal FDG fluorescence, 48 h;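 note: potency is the fitted concentration of half-maximal effect; 100% = response of the positive control SU9516; nearly all actives have a fitted effect of over 60% in size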
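alpha7betagal+/- myoblasts (passage 13, 250/well) treated 48 h at 37C with compounds at 1:260 dilution of DMSO stock. Lysed, then beta-galactosidase activity read as FDG fluorescence (ex 480/em 540) after 30 min, with pre-read for autofluorescence.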
MBNL1-CUG inh: qHTS Assay for Inhibitors of MBNL1-poly(CUG) RNA binding | TR-FRET MBNL1-His/biotin-(CUG)12 binding, 665/545 ratio | 280,000 tested, 0.036% active | Muscleblind-like protein 1 (Homo sapiens), Q9NR56 | Potency, µM (doses to about 57.5 µM), for the others: at the highest dose activity change, negative = inhibition, hits mostly inhibitors; active = well fitted inhibition curve with a large enough effect in the signal ratio, with a control signal flat, not every such curve was filed as active; inconclusive = small, poorly fitted or top-dose-only effect, or effect the other way, or a change in a side signal; inactive = no such curve, though single readings can be large or run the other way; the % refers to the signal ratio; note: potency is the fitted concentration of half-maximal effect; % is set by controls: 0 for no effect and ±100 for the full control effect
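His-tagged MBNL1 binding to biotinylated (CUG)12 RNA was measured by TR-FRET using terbium anti-His antibody (0.055 ng/ul final) and streptavidin-XL665 (5 nM final). Compounds were titrated 92 nM to 58 uM; 60 min at room temperature.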
CBFb-RUNX1 inh: qHTS Assay for Compounds Blocking the Interaction Between CBF-beta and RUNX1 for the Treatment of Acute Myeloid Leukemia. AlphaScreen CBFb-His/RUNX1-biotin binding, biochemical. Potency, µM (highest dose often 59.8 µM), inactives show at the highest dose activity, negative = inhibition, actives largely listed as inhibitors. 230,000 tested, under 10 active. Runt-related transcription factor 1 (Homo sapiens) + Core-binding factor subunit beta …; note: % of control where 0% means no effect
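Read-out: AlphaScreen. Format: His-CBF-beta with biotinylated RUNX1 (30 nM each) preincubated 20 min, compound 15 min, Ni-chelate plus streptavidin beads 90 min; room temperature throughout.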
DRD3 agonist: qHTS of D3 Dopamine Receptor Agonist: qHTS. 410,000 tested, 0.58% active. D3R DiscoveRx beta-arrestin cells, luminescence, 90 min. max activation, %; in the data active = max activation above about 30%; note: 0% is about no effect
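Agonist mode: compounds and dopamine controls were applied to plated cells for 90 min at 37 degrees C after an overnight attachment at 1500 cells/well. Luminescent read-out followed 30 - 60 minutes at room temperature with DiscoveRx detection reagent.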
An asterisk follows results filed as active; [ ] = another dose, or the depositor's remark. Unless noted, calls come from the whole dose curve; as a rule, active = well fitted curve in the direction sought with a large enough effect; inconclusive = small, poorly fitted or top-dose-only effect, or another doubt; inactive = no such curve, though single readings can be large; an effect the other way counts as inactive or inconclusive.

How did CC(Oc1ccc(Br)cc1)C(=O)NCC(c1cccs1)N1CCOCC1 (stereo not drawn) do in these assays?
PTHR1 ag: -4%; D3 antag: -16; a7 integrin act: -19%; DRD3 agonist: -1

Results for NNc1nc(Nc2ccccc2)nc(Nc2ccccc2)n1 ?
PTHR1 ag: inactive; D3 antag: -52*; a7 integrin act: -14%; MBNL1-CUG inh: -3%; CBFb-RUNX1 inh: -9%; DRD3 agonist: -24

Results for COc1ccc2[nH]c(=O)c(-c3noc(-c4ccccc4)n3)cc2c1 ?
PTHR1 ag: -1%[57.5 µM]; D3 antag: 41; a7 integrin act: inconclusive; MBNL1-CUG inh: inconclusive; CBFb-RUNX1 inh: 11%; DRD3 agonist: 5

What do the screens show for `CC1(C)O[C@H]2[C@@H](O1)[C@@H](C(=O)Nc1ccccc1C(F)(F)F)O[C@@H]1OC(C)(C)O[C@@H]12`?
PTHR1 ag: -33%; DRD3 agonist: -5

How did Cc1ccc(C)c(NC(=O)CN2C(=O)COc3ccc(Cl)cc32)c1 do in these assays?
PTHR1 ag: inactive; DRD3 agonist: -3

What do the screens show for `CCCN(CCO)Cc1cccc(Cl)c1`?
PTHR1 ag: inactive; D3 antag: 12; a7 integrin act: 9%; MBNL1-CUG inh: -2%; CBFb-RUNX1 inh: 4%; DRD3 agonist: -13

What do the screens show for `CC1(C)CC(=O)C2=C(C1)O[C@@]1(CCCCN3C(=O)c4ccccc4C3=O)Cc3ccccc3C2O1`?
MBNL1-CUG inh: 3%[11.5 µM]

How did COc1ccccc1-c1noc(CCC(=O)Nc2cc(C(F)(F)F)ccc2Cl)n1 do in these assays?
PTHR1 ag: -29%; D3 antag: -10; a7 integrin act: -15%; MBNL1-CUG inh: 1%; CBFb-RUNX1 inh: 4%; DRD3 agonist: 30*

What do the screens show for `CCCCn1c(N)c(S(=O)(=O)c2ccc(C)cc2)c2nc3ccccc3nc21`?
PTHR1 ag: -21%; D3 antag: 11; a7 integrin act: -56%; MBNL1-CUG inh: 7%[11.5 µM]; CBFb-RUNX1 inh: 29%; DRD3 agonist: 32*

Results for NC(=O)c1ccccc1OCC(=O)NS(=O)(=O)c1ccccc1 ?
PTHR1 ag: -10%; D3 antag: -65*; a7 integrin act: 9%; MBNL1-CUG inh: -12%; CBFb-RUNX1 inh: 2%; DRD3 agonist: -2

Results for Cc1ccsc1/C=N/NC(=O)c1c[nH]c2ccccc12 ?
PTHR1 ag: inactive; D3 antag: -51*; a7 integrin act: 12%; MBNL1-CUG inh: inconclusive; CBFb-RUNX1 inh: 0%; DRD3 agonist: -1

How did CC1(Oc2cccc(F)c2)CCN(Cc2ccc3ccccc3c2)C1 (stereo not drawn) do in these assays?
PTHR1 ag: -13%; D3 antag: -117*; DRD3 agonist: -11

How did CCCc1c(C(=O)N/N=C/C=C/c2ccccc2)nnn1-c1nonc1N do in these assays?
PTHR1 ag: inactive; D3 antag: -18; a7 integrin act: 5%; DRD3 agonist: 0

How did CCn1c(SCC(=O)O)nc2ccccc21 do in these assays?
PTHR1 ag: -33%; D3 antag: 3; a7 integrin act: 10%; MBNL1-CUG inh: -16%; CBFb-RUNX1 inh: 6%; DRD3 agonist: 3

How did CCOC(=O)C1Nc2ccccc2C2C(O)C(O)CC12 (stereo not drawn) do in these assays?
PTHR1 ag: -32%; D3 antag: -52*; a7 integrin act: 18%; DRD3 agonist: -34

How did COc1ccc(-c2cc(C(=O)Nc3cccc(O)c3)on2)cc1OC do in these assays?
PTHR1 ag: inactive; DRD3 agonist: 6

Results for COc1ccc(C(=O)C(=O)N2CCC(Cc3ccccc3)CC2)cc1OC ?
PTHR1 ag: -6%; D3 antag: 7; DRD3 agonist: -2

Results for CC(C)Oc1ccccc1C1C=C(C(=O)O)Nc2ncnn21 (stereo not drawn) ?
PTHR1 ag: -45%; DRD3 agonist: 3

What do the screens show for `COc1ccc(C2=NOC(C(=O)NCC(C)C)C2)cc1` (stereo not drawn)?
PTHR1 ag: inactive; D3 antag: -90*; a7 integrin act: 5%[7.66 µM]; MBNL1-CUG inh: -5%; CBFb-RUNX1 inh: 9%; DRD3 agonist: -2

How did CCOc1cccc(OCCOCCN(C)Cc2ccccc2)c1 do in these assays?
PTHR1 ag: -13%[57.5 µM]; D3 antag: -64*; a7 integrin act: -25%; MBNL1-CUG inh: -10%; CBFb-RUNX1 inh: 2%; DRD3 agonist: -11

What do the screens show for `COc1ccc(C(=O)Cn2c(C)nc([N+](=O)[O-])c2Br)cc1`?
PTHR1 ag: -64%; D3 antag: -56*; a7 integrin act: -30%; MBNL1-CUG inh: 12%; CBFb-RUNX1 inh: 5%; DRD3 agonist: -25

How did CC1CCCN(CCCOc2ccccc2-c2ccccc2)C1 (stereo not drawn) do in these assays?
PTHR1 ag: inactive; D3 antag: -67*; a7 integrin act: -65%; MBNL1-CUG inh: -1%; CBFb-RUNX1 inh: 2%; DRD3 agonist: -18

What do the screens show for `CCN(CC)CCNC(=O)CCCCn1c(=S)[nH]c2c([nH]c3ccc(OC)cc32)c1=O`?
PTHR1 ag: -21%[57.5 µM]; D3 antag: -56*; a7 integrin act: 4%; MBNL1-CUG inh: inconclusive; CBFb-RUNX1 inh: -3%; DRD3 agonist: -75
